# Hit rate of the full screen: of about 16,000 compounds, about 2,600 (16%) were called active. Not shown: some 20% with an inconclusive outcome. Calls follow the shape of the dose curve; as a rule, active = well fitted curve in the direction sought with a large enough effect; inconclusive = small, poorly fitted or top-dose-only effect, or effect the other way; inactive = no such curve, though single readings can be large or run the other way. Only a sample is shown.
# Target: Cytochrome P450 2D6 (Homo sapiens) (UniProt P10635)
# Sequence (P10635 whole entry, looked up): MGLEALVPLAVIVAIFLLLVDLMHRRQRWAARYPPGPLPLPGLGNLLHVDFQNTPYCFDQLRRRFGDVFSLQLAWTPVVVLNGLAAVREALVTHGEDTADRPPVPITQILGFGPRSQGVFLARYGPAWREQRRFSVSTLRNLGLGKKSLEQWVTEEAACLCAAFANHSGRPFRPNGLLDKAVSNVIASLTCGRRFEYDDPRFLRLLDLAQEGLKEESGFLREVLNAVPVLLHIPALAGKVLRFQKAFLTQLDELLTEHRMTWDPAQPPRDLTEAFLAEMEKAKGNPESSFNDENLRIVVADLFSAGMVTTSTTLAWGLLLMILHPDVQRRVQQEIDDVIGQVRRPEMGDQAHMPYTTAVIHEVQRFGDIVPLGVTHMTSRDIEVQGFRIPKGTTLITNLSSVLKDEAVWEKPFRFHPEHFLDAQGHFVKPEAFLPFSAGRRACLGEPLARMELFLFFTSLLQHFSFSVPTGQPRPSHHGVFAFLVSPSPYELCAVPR
# Assay: Cytochrome panel assay with activity outcomes
# Conditions: recombinant CYP, pro-luciferin dealkylation, luminescence, p450-cyp2d6; series mostly up to 57.1 µM; activity, negative = inhibition: at the top concentration
# % is scaled to controls: 0 for no effect and ±100 for the full control effect.
Structure (SMILES),"activity, negative = inhibition",AC50
Cc1cnc(NC(=O)CSc2ccc(Cl)cc2)s1,,3.98 µM (active)
Cc1nc(-c2c(C(F)(F)F)noc2-c2ccc(O)cc2O)cs1,-24.6% (inactive),
COc1ccc(Nc2ncc(C(=O)N3CCN(Cc4ccccc4)CC3)c3ccccc23)cc1,-6.13% (inactive),
Cc1ccccc1OCC(=O)Nc1sc(C(=O)Nc2cccc(C)c2C)c(C)c1C#N,24.8% (inactive),
COc1ccc2c(=O)cc(-c3ccncc3)oc2c1OC,12.2% [at 11.4 µM] (inactive),
C[N@+]1(CCC(=O)c2ccccc2)CC[C@H]2CC[C@H](C2)C1,10.5% [at 11.4 µM] (inactive),
O=C(Nc1cccnc1Cl)C1c2ccccc2Oc2ccccc21,9.13% (inactive),
CN(C(=O)c1c(O)c2ccccc2n(C)c1=O)c1ccccc1,-7.86% (inactive),
O=C(NNC(=O)c1sc2ccccc2c1Cl)Nc1ccc(Cl)cc1,-18.8% (inactive),
COc1c(Cl)cc(Cl)cc1CNCCNCCO,,15.8 µM (active)
O=C1C=C(NCC2CCCO2)C2(CCCCC2)O1 (centres undefined),10.7% (inactive),
Cc1nc(S(=O)(=O)c2cccc(Cl)c2)nc2c1CCC2,-5.41% (inactive),
CCCNC(=S)Nc1ccc(Br)cc1,-5.15% (inactive),
Cc1cc(C(=O)OC2CCOC2=O)c2ccccc2n1 (centres undefined),-0.0965% (inactive),
CN(CCOc1ccc(C[C@H](Nc2ccccc2C(=O)c2ccccc2)C(=O)O)cc1)c1ccccn1,,0.0316 µM (active)
N#Cc1cccc(-c2nc3cnc(N4CCOCC4)nc3n(C[C@H]3CCCO3)c2=O)c1,12.8% (inactive),
Cc1nnsc1SCC(=O)O,16.2% (inactive),
CCOc1cc(/C=N/NC(=O)c2cc(C)[nH]n2)ccc1OC(=O)c1ccc([N+](=O)[O-])cc1,-2.27% (inactive),
COc1ccc(CC(=O)Nc2cccc(/C(C)=N/NC(=O)c3cccc([N+](=O)[O-])c3)c2)cc1,-14.5% (inactive),
Cc1cccc(NS(=O)(=O)c2c(C)n[nH]c2C)c1,-0.85% (inactive),
O=C(c1cnccn1)N1CCC[C@@]2(CCN(Cc3ccncc3)C2)C1,-14.8% (inactive),
CC(C)(C)c1cc2c(O)c(c1)Cc1cc(C(C)(C)C)cc(c1O)Cc1cc(C(C)(C)C)cc(c1O)Cc1cc(C(C)(C)C)cc(c1O)Cc1cc(C(C)(C)C)cc(c1O)Cc1cc(C(C)(C)C)cc(c1O)Cc1cc(C(C)(C)C)cc(c1O)Cc1cc(C(C)(C)C)cc(c1O)C2,12.2% [at 11.4 µM] (inactive),
Clc1ncccc1-c1nc2ccccc2n1Cc1ccccc1,-16.7% (inactive),

Structure (SMILES),"activity, negative = inhibition",AC50
O=C(O)/C=C\C(=O)Nc1ncn[nH]1,3.54% [at 11.4 µM] (inactive),
Cc1cc(C=C(C#N)C#N)c(C)n1-c1ccccc1,-1.52% (inactive),
Cc1nc2ncnn2c(C)c1CCC(=O)Nc1ccc(S(=O)(=O)N2CCCCCC2)cc1,-10.7% (inactive),
CCN(C1CCCCC1)S(=O)(=O)c1ccc(S(=O)(=O)NCc2ccncc2)cc1,,7.94 µM (active)
C#CCCCO/N=C1/C[C@@H](O)[C@@H](O)[C@@H]2[C@@H]3C(=O)N([C@@H](C)c4ccccc4)C(=O)[C@H]3CC[C@H]12,12% [at 11.4 µM] (inactive),
Cn1c(C(=O)O)c(CC(=O)NCC2COc3ccccc3O2)c2ccccc21 (centres undefined),-7.48% (inactive),
Cc1nc2ccccn2c1C(=O)N/N=C/c1ccccc1[N+](=O)[O-],8.78% (inactive),
CC(=C\C(=O)O)/C(=C/c1ccccc1)C(=O)O,-7.05% (inactive),
CCn1c(-c2ccccc2Cl)nn(CC(=O)Nc2ccccc2OC)c1=S,-8.99% (inactive),
O=C(Cc1ccccc1)Nc1nc(=O)c2ccccc2s1,-7.22% (inactive),
CCCCNCCOCCOc1ccc(C)cc1[N+](=O)[O-],,2 µM (active)
Cc1cccc(NC(NC(=O)c2cccnc2)C(Cl)(Cl)Cl)c1 (centres undefined),5.38% (inactive),
O=c1[nH]c(=S)c2[nH]c(=O)n(-c3ccccc3)c2[nH]1,7.71% [at 11.4 µM] (inactive),
CN1CC[C@@]2(CCCN(C(=O)c3cccc(F)c3)C2)C1,-10.5% (inactive),
COc1ccc(NC(=O)N2CC[C@@]3(CCCN(C(=O)c4cc(C(F)(F)F)cc(C(F)(F)F)c4)C3)C2)cc1,7.53% (inactive),
NS(=O)(=O)c1ccc(N=Nc2ccc[nH]c2=O)cc1,-6.28% [at 11.4 µM] (inactive),
Cc1onc(-c2c(F)cccc2Cl)c1C(=O)N[C@H]1C(=O)N2[C@H]1SC(C)(C)[C@H]2C(=O)O,1.45% [at 25.6 µM] (inactive),
O=C(O)c1cccnc1SCC(=O)N1CCCCCC1,4.75% (inactive),
N[C@@H](COP(=O)(O)O)C(=O)O,13.7% (inactive),
CCN(CC)c1ccc(NC(=O)CSc2nnc3nc(C)cc(C)n23)cc1,12.6% (inactive),
C[C@@H](C(=O)Nc1ccc2ccccc2c1)[C@@H]1C[C@@]1(C)[C@@H](NC(=O)Oc1ccc(F)cc1)c1ccccc1,3.54% (inactive),
CCOc1ccc2nc(N3CCCCCC3)sc2c1,,1 µM (active)
COCCn1c(=O)c(C)nc2cnc(N3CCN(C)CC3)nc21,14.1% (inactive),

Structure (SMILES),"activity, negative = inhibition",AC50
CC(C)N(CC(=O)O)CC(=O)O,12.3% [at 11.4 µM] (inactive),
O=C1[C@H]2[C@H]3[C@H](O)[C@H](O)C/C(=N/OCc4ccccc4)[C@H]3CC[C@@H]2C(=O)N1Cc1ccc2c(c1)OCO2,-14.6% [at 11.4 µM] (inactive),
CC[C@H](C)N(C)C(=O)c1cc2ccccc2c(-c2ccccc2Cl)n1,8.23% (inactive),
CN1CCN(c2ncc3nc(-c4cccs4)c(=O)n(CCc4ccccc4)c3n2)CC1,-7.46% (inactive),
CC(C)NC(=O)N1CC2(CCN(S(=O)(=O)c3ccccc3)CC2)C1,0.223% (inactive),
COc1ccc(C(=O)Nc2ccc(F)cc2F)cc1OC,-27.1% (inactive),
Cc1cccc2nc(C(F)(F)F)nc(=O)n12,37.5% (inactive),
CC1CCN(C(=O)Nc2ccc3nsnc3c2)CC1,4.11% (inactive),
CCCCCCC1CC(C)(/C(C)=N/NC(N)=O)OC1=O (centres undefined),-0.404% (inactive),
COc1ccc(C(=O)N2CCC[C@@]3(CCN(C(=O)NC(C)C)C3)C2)cc1,-13.3% (inactive),
CN1C(C(=O)Nc2ccccn2)=C(O)c2sccc2S1(=O)=O,13.5% [at 25.6 µM] (inactive),
COc1ccc(-c2nc3cnc(Nc4cccc(OC)c4)nc3n(Cc3cccs3)c2=O)cc1,4.57% (inactive),
O=C(c1cc(C(F)(F)F)cc(C(F)(F)F)c1)N1CCC2(CCCN(Cc3ccncc3)C2)CC1,-9.54% (inactive),
NC1CCN(c2cccc(Cl)n2)CC1,,10 µM (active)
c1cncc(-c2nc(N3CCNCC3)c3ccccc3n2)c1,,7.94 µM (active)
CN1c2ccccc2Oc2c(c(=O)n(C)c(=O)n2C)C1c1cccc([N+](=O)[O-])c1 (centres undefined),14.5% (inactive),
CC1CCCC(C)N1CC(O)COCC1COc2ccccc2O1 (centres undefined),,1.78 µM (active)
CC1(C(=O)CSc2nc3ccccc3s2)CCC(=O)O1 (centres undefined),-9.32% (inactive),
Cc1c(NC(=O)CCCOc2ccccc2)cccc1[N+](=O)[O-],,1.58 µM (active)
CO[C@H]1COC(=O)[C@H](C)NC(=O)C/C=C\[C@@H](C)[C@@H](NS(=O)(=O)c2ccc(C)cc2)COC(=O)C/C=C\[C@@H]1C,6.92% [at 11.4 µM] (inactive),
CCN(CC)c1ccc(SS(=O)(=O)O)cc1,-13% (inactive),
O=C1S/C(=C/c2ccc(N3CCOCC3)o2)C(=O)N1Cc1ccc(F)cc1,-5.57% (inactive),
CC(=O)NC1(c2cccc(F)c2)CCN(CC(=O)NC2CCCCC2)CC1,-8.39% (inactive),
